Test results published in ChEMBL document CHEMBL3988442, “University of Dundee, Small-Polar-MMV Screening Library” (2021).
For some assays here: Measured potencies and affinities stand elsewhere.

What was measured:
Parameters in all cases: scale not given: direction of the effect not stated beside the values
[1] = molecular target: Protein translocase subunit SecA (Escherichia coli (strain K12)) (UniProt P10408); assay: Assay to Identify E. coli SecA ATPase Inhibitors; format: functional; details: 30 µM
[2] = molecular target: T1, Ubiquitin-activating enzyme e1, putative (Leishmania donovani (strain BPK282A1)) (UniProt E9BSI1); assay: Leishmania donovani Ubiquitin Activating Enzyme (LdE1); format: functional; details: 30 µM
T1 sequence (whole entry): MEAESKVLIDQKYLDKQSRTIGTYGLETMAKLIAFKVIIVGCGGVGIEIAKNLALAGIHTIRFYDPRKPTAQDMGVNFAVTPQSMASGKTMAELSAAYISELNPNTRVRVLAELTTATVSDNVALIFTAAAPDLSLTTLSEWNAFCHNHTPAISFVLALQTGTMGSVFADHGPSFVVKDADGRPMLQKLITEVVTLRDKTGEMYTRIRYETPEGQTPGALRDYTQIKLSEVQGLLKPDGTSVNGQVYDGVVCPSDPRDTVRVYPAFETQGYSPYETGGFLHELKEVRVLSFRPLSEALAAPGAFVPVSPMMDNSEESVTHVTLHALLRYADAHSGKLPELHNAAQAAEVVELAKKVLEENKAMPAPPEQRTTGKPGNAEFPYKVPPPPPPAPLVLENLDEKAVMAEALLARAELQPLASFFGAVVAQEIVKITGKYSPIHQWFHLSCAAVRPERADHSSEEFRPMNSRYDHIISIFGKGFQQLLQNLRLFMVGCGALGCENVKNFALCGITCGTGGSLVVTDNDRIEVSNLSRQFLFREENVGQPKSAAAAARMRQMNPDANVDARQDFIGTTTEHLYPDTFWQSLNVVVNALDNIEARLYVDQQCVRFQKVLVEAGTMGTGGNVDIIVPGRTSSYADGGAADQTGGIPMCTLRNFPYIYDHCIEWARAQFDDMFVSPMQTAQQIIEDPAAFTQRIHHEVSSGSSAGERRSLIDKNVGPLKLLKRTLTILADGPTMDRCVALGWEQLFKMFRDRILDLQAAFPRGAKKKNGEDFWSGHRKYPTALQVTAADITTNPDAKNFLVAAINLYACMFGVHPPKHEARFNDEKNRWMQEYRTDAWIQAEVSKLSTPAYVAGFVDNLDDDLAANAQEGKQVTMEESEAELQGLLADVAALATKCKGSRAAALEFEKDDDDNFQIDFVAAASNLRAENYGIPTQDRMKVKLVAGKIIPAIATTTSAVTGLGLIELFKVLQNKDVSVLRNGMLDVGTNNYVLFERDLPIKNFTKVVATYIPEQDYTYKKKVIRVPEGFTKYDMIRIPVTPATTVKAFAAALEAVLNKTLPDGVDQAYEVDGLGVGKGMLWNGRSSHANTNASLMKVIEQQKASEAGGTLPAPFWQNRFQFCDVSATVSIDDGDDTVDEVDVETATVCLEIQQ

[3] = molecular target: AMP-activated protein kinase, AMPK (Homo sapiens) (UniProt P54646+O43741+P54619+Q9UGJ0+Q9Y478+Q13131+Q9UGI9); assay: AMP-dependent Kinase enzyme assay. An in vitro enzyme assay that detects ADP turnover that is directly proportional to AMPK activity. This uses naive AMPK that is activated during the assay with MK-8722; format: functional; details: 30 µM
[4] = molecular target: Sialic acid-binding Ig-like lectin 9 (Homo sapiens) (UniProt Q9Y336); assay: Hs-Siglec9 ALPHAscreen SOP 20170721; details: 10 µM
Trypanosoma cruzi = assay: Trypanosoma cruzi phosphomannomutase and mannose-1-phosphate guanylyltransferase assay; format: functional; details: 10 µM
[5] = molecular target: T2, Arginase-2, mitochondrial (Homo sapiens) (UniProt P78540); assay: in vitro enzyme assay to detect the production of urea directly proportional to the activity of Arginase II; format: functional; details: 33.3 µM; also: in the data most compounds retested in dose-response had high values
T2 sequence (whole entry): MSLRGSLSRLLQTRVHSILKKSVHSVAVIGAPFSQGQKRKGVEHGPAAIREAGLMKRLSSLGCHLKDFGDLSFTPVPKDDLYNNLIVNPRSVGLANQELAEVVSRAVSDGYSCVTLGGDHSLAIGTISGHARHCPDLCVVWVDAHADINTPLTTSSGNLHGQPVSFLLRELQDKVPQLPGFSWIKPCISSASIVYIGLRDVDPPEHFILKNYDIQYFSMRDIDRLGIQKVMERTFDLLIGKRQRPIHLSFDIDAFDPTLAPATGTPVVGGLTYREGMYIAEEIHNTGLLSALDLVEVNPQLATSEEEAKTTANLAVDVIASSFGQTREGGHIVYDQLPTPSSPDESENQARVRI

[6] = molecular target: T3, Proteasome subunit beta (Trypanosoma cruzi) (UniProt O96673); assay: Trypanosoma cruzi proteasome chymotrypsin-like activity (TcProtChymo) assay.; also: in the data most compounds retested in dose-response had high values; format: functional; details: 9.37 µM
T3 sequence (whole entry): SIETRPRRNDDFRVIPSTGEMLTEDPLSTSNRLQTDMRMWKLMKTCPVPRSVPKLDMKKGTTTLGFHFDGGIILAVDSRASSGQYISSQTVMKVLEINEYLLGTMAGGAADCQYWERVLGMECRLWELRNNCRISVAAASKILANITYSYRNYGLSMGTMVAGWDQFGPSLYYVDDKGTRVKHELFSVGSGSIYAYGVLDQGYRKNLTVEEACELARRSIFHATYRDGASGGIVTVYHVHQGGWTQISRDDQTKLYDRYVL

Homo sapiens = organism: Homo sapiens; assay: To identify inhibition of the IFN signalling (Jak-Stat) pathway via expression of an eGFP reporter gene under the control of an IFN-stimulated response element (ISRE) containing MxA promoter.; format: functional; details: 30 µM
[7] = molecular target: T4, Tyrosyl-tRNA synthetase, putative (Trypanosoma cruzi (strain CL Brener)) (UniProt Q4DSP6); assay: Trypanosoma cruzi tyrosyl tRNA synthetase (TcYRS) _High Tyrosine SOP; format: functional; details: 30 µM; also: in the data most compounds retested in dose-response had high values
T4 sequence (whole entry): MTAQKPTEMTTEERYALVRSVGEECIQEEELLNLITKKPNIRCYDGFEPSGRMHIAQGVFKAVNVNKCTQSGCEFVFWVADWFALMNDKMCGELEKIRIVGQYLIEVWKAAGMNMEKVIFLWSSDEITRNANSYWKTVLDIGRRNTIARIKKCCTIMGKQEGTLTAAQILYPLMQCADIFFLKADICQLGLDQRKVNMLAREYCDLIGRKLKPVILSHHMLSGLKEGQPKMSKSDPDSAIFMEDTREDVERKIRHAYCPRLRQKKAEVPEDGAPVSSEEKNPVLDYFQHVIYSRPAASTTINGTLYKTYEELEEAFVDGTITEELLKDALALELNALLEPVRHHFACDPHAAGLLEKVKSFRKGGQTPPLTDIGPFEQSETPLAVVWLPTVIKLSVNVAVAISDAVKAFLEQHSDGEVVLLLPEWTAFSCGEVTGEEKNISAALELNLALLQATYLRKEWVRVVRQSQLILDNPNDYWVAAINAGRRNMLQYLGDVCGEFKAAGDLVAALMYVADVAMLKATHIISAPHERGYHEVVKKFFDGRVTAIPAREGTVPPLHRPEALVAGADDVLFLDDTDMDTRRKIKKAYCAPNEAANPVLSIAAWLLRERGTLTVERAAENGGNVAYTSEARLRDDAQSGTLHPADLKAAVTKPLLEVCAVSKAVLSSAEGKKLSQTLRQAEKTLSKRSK

[8] = molecular target: T4, Tyrosyl-tRNA synthetase, putative (Trypanosoma cruzi (strain CL Brener)); assay: Trypanosoma cruzi tyrosyl tRNA synthetase (TcYRS) SOP; format: functional; details: 30 µM
[9] = molecular target: Chromo domain-containing protein 1 (Saccharomyces cerevisiae (strain ATCC 204508 / S288c) (Baker's yeast)) (UniProt P32657); assay: ScCHD-1 Enzyme Inhibition Assay; format: functional; details: 30 µM; also: in the data most compounds retested in dose-response had high values
Sequence of Chromo domain-containing protein 1 (Saccharomyces cerevisiae (strain ATCC 204508 / S288c) (Baker's yeast)) (P32657 whole entry, the tested form may be a part): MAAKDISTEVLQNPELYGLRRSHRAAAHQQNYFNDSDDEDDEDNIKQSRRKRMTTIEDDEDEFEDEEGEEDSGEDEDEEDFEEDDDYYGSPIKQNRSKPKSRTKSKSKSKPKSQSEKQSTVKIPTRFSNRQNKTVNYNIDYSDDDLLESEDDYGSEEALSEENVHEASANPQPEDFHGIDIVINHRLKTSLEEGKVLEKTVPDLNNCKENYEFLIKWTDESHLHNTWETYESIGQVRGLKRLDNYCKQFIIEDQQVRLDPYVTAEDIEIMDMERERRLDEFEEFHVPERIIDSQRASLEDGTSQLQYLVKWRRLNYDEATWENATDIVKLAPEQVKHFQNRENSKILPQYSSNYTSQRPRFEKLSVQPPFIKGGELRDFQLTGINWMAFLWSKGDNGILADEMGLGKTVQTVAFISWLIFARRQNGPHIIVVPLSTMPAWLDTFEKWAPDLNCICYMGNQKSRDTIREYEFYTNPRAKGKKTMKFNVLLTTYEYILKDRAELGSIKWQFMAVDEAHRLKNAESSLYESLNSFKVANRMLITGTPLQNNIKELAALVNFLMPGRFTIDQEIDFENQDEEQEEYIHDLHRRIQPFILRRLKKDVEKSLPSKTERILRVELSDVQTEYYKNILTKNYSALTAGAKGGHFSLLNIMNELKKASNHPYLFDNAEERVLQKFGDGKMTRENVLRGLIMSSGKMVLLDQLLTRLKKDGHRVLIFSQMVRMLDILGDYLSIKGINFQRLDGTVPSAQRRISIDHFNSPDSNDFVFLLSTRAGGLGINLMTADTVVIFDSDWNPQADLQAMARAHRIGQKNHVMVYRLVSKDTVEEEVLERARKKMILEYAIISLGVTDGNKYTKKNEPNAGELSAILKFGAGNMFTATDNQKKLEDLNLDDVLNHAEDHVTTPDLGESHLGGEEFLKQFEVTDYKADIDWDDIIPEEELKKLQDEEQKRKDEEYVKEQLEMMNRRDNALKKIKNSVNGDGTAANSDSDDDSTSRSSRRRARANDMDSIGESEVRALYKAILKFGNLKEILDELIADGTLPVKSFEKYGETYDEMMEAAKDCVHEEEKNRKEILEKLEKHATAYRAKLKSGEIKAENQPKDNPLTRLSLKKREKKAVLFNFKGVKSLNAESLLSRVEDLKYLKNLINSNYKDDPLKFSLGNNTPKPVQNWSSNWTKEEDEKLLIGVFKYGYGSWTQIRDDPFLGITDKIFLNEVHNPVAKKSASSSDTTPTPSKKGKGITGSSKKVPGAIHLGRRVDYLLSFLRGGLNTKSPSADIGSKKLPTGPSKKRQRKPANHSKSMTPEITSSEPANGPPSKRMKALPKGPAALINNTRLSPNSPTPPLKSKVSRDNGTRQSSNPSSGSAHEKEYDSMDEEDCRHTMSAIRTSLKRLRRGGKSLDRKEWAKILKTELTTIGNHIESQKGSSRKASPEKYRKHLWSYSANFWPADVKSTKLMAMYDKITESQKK

Sequence of Sialic acid-binding Ig-like lectin 9 (Homo sapiens) (Q9Y336 whole entry): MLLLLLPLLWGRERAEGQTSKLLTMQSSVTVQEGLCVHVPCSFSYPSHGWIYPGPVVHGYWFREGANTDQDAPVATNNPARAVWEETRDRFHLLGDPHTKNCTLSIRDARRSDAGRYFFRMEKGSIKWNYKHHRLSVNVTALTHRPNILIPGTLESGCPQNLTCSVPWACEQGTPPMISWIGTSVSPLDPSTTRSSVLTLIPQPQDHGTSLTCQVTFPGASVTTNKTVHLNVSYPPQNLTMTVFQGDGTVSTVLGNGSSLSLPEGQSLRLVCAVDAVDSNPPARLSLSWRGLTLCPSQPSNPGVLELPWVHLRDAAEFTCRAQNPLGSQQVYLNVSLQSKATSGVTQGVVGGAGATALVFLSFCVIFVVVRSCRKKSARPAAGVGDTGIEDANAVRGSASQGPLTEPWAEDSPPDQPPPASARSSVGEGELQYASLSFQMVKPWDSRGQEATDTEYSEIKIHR
Sequence of Protein translocase subunit SecA (Escherichia coli (strain K12)) (P10408 whole entry): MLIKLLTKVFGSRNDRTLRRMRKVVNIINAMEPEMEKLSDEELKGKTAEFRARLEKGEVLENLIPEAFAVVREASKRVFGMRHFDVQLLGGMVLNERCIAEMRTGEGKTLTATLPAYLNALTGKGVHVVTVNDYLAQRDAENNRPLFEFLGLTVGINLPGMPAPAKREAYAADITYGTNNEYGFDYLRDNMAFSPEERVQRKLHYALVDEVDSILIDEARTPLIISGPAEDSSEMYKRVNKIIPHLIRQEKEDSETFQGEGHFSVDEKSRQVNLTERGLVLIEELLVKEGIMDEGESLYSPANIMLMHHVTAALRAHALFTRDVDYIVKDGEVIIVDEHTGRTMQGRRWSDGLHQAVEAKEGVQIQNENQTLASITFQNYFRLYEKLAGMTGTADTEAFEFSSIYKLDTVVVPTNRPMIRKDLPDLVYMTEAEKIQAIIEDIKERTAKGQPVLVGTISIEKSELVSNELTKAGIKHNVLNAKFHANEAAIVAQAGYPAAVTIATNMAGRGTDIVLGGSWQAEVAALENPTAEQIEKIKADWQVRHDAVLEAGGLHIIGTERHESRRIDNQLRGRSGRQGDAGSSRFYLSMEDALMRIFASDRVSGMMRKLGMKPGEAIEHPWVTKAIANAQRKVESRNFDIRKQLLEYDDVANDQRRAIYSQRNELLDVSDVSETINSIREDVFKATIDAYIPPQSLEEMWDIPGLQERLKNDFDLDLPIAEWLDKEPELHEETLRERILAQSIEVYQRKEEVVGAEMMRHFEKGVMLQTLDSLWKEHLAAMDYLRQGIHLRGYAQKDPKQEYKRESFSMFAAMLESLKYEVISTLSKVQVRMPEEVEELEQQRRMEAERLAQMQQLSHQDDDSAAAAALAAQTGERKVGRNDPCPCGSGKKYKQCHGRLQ

c1ccc(-c2cnc(CNCC3CCCN3c3cccnn3)o2)cc1 (stereo not given)
Percent Effect [1]: -1.23%
Percent Effect [2]: -5.2%
Percent Effect [3]: 3.3%
Percent Effect [4]: -5.27%
Percent Effect (Trypanosoma cruzi): 1.86%
Percent Effect [5]: 3.16%
Percent Effect [6]: 15.8%
Percent Effect (Homo sapiens): 0.932%
Percent Effect [7]: 16.2%
Percent Effect [8]: 21.2%
Percent Effect [9]: -20.7%

CNC(=O)N1CCc2cc(C(=O)N(C)C)c(NCC3CC3)nc2CC1
Percent Effect [1]: -4.82%
Percent Effect [2]: 8.11%
Percent Effect [3]: -2.71%
Percent Effect [4]: 2.07%
Percent Effect (Trypanosoma cruzi): -4.4%
Percent Effect [5]: -0.248%
Percent Effect [6]: 10.7%
Percent Effect (Homo sapiens): 18.6%
Percent Effect [7]: 6.45%
Percent Effect [8]: 16.1%
Percent Effect [9]: -1.72%

COc1ccnc(C(=O)N2CCCC(c3noc(C)n3)C2)c1 (stereo not given)
Percent Effect [1]: -0.16%
Percent Effect [2]: -7.59%
Percent Effect [3]: 1.48%
Percent Effect [4]: 5.56%
Percent Effect (Trypanosoma cruzi): -0.85%
Percent Effect [5]: 0.76%
Percent Effect [6]: 3.03%
Percent Effect (Homo sapiens): -3.33%
Percent Effect [7]: -2.46%
Percent Effect [8]: -1.27%
Percent Effect [9]: -3.23%

CN1CCc2onc(CNc3ncccn3)c2C1
Percent Effect [1]: -7.63%
Percent Effect [2]: 2.67%
Percent Effect [3]: 0.141%
Percent Effect [4]: -6.27%
Percent Effect (Trypanosoma cruzi): -7.53%
Percent Effect [5]: -53.9%
Percent Effect [6]: 3.25%
Percent Effect (Homo sapiens): 3.62%
Percent Effect [7]: 0%
Percent Effect [8]: 5%
Percent Effect [9]: -6.01%

CC(C)c1ncc2c(n1)CN(Cc1nc(-c3ccoc3)no1)CC2
Percent Effect [1]: -2.65%
Percent Effect [2]: 10.8%
Percent Effect [3]: -16.9%
Percent Effect [4]: 5.18%
Percent Effect (Trypanosoma cruzi): 0.0929%
Percent Effect [5]: -0.185%
Percent Effect [6]: 6.46%
Percent Effect (Homo sapiens): 12.5%
Percent Effect [7]: 9.9%
Percent Effect [8]: 3.66%
Percent Effect [9]: 11.7%

Clc1snnc1CN1CCOC(CNc2cccnn2)C1 (stereo not given)
Percent Effect [1]: 0.0334%
Percent Effect [2]: -2.6%
Percent Effect [3]: -5.26%
Percent Effect [4]: 8.04%
Percent Effect (Trypanosoma cruzi): 5.8%
Percent Effect [5]: 5.34%
Percent Effect [6]: 1.18%
Percent Effect (Homo sapiens): -0.834%
Percent Effect [7]: 4.85%
Percent Effect [8]: 12.2%
Percent Effect [9]: -5.35%

CC(=O)N1CCC2(CCCN(C(=O)c3ccccc3)C2)C1 (stereo not given)
Percent Effect [1]: -2.42%
Percent Effect [2]: 0%
Percent Effect [3]: 11%
Percent Effect [4]: -1.1%
Percent Effect (Trypanosoma cruzi): -1.57%
Percent Effect [5]: 3.03%
Percent Effect [6]: 1.85%
Percent Effect (Homo sapiens): -0.0486%
Percent Effect [7]: 2.13%
Percent Effect [8]: 1.28%
Percent Effect [9]: 5.13%

Cc1cc(C)n(-c2cncc(NCCNC(=O)CC3CCCC3)n2)n1
Percent Effect [1]: -5.92%
Percent Effect [2]: 5.41%
Percent Effect [3]: 16.2%
Percent Effect [4]: 27.9%
Percent Effect (Trypanosoma cruzi): 0.489%
Percent Effect [5]: 1.24%
Percent Effect [6]: 8.67%
Percent Effect (Homo sapiens): -10.2%
Percent Effect [7]: 1.07%
Percent Effect [8]: 8.64%
Percent Effect [9]: -4.7%

COCCN1CCc2cc(C(=O)N(C)C)c(NCC3CC3)nc2CC1
Percent Effect [1]: -8.99%
Percent Effect [2]: 2.7%
Percent Effect [3]: 1.27%
Percent Effect [4]: -1.99%
Percent Effect (Trypanosoma cruzi): -5.38%
Percent Effect [5]: -1.24%
Percent Effect [6]: 8.5%
Percent Effect (Homo sapiens): -19.8%
Percent Effect [7]: 2.15%
Percent Effect [8]: 11.1%
Percent Effect [9]: -0.0365%

CN(Cc1ccc(Cl)s1)C1CCCN(c2cccnn2)C1 (stereo not given)
Percent Effect [1]: -0.186%
Percent Effect [2]: -18.4%
Percent Effect [3]: 14.3%
Percent Effect [4]: 0.257%
Percent Effect (Trypanosoma cruzi): 1.27%
Percent Effect [5]: 15.4%
Percent Effect [6]: 7.19%
Percent Effect (Homo sapiens): 10.5%
Percent Effect [7]: 9.57%
Percent Effect [8]: 10.4%
Percent Effect [9]: -1.67%
